Hits are enriched below; roughly 0.69% of the tested compounds scored in any of these assays.
E coli growth-1 – E. coli growth inhibition. Escherichia coli growth, OD600, 23 h; active compounds read low. OD600 absorbance (concentration not given with the values). actives 0.21% (n = 330,000);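 active = OD600 absorbance below the run mean of sample wells minus 3.6 SD, in any replicate, cut at about 0.56 in these data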
Tat transport – E. coli Tat transport inhibition. actives 0.036% (n = 340,000). AID 488895. inhibition, % at 10 µM. E. coli MC4100 TorA-mCherry Tat export, fluorescence;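 active = mean replicate inhibition at least 50% and at least half of replicates individually reaching 50%; inconclusive = only one of the two criteria met; inactive = neither criterion met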;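 also: exported cargo escapes ClpAP degradation while cytoplasmic cargo is degraded and loses fluorescence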
AddAB inh – less growth of phage-infected E. coli with AddAB | E. coli expressing H. pylori AddAB, absorbance growth | inhibition, % at 11.9 µM | actives 0.29% (n = 330,000); in the data active = inhibition above about 12%
phage Ecoli inh – E. coli growth loss with phage present | growth absorbance | inhibition, % at 11.9 µM | actives 0.26% (n = 360,000) | AID 651602; in the data active = inhibition above about 11%
E coli growth-2 – counter-screen for AddAB inhibitors: E. coli growth inhibition. E. coli V3065 growth, OD600 absorbance, 18 h. inhibition, % at 11.9 µM. actives 0.27% (n = 330,000);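 active = inhibition above the campaign's mean inhibition across all tested compounds plus 3 SD, cut at about 9.9% in these data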;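 also: uninfected addAB+ strain grown without phage in ampicillin broth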
PfHsp90 yeast 2 – inhibits growth of yeast expressing Plasmodium falciparum Hsp90. inhibition, % at 9.4 µM. actives 0.32% (n = 310,000). S. cerevisiae expressing PfHsp90, BacTiter-Glo ATP, 48 h; yeast lacking PDR1 and PDR3 efflux regulators. AID 504621;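 active = every replicate shows inhibition above about 80%, whatever the replicate mean, limit read from the data; inconclusive = mean inhibition reaches the set limit but some replicate falls short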
AddAB confirm – confirmation screen: growth loss of phage-infected E. coli expressing H. pylori AddAB. actives 64% (n = 880). E. coli V3065 expressing H. pylori AddAB, T4 phage, OD; T4 phage with gene 2 nonsense mutations. shares compounds with AddAB inh. inhibition, % at 11.9 µM;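 active = mean inhibition above a set limit taken from the earlier primary screen, cut at about 13% in these data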;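 also: higher means less bacterial growth since AddAB block lets phage replicate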
RecBCD counter – AddAB counter-screen: growth loss of RecBCD+ E. coli infected with mutant T4 phage; inhibition, % at 11.9 µM; actives 73% (n = 880); E. coli V66 + mutant T4 phage, OD growth; shares compounds with AddAB inh;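 active = mean inhibition above the mean of solvent-only control wells plus 3 SD, cut at about 4% in these data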;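 also: optical density read after an 18 h incubation at 37 °C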
bact viab count – counter-screen for AddAB inhibitors: inhibitors of bacterial viability | inhibition, % at 11.9 µM | shares compounds with AddAB inh | actives 35% (n = 880) | absorbance (AddAB counterscreen); in the data active = inhibition above about 25%
A number is an active result; - = inactive; ? = inconclusive; . = no result shown.

SMILES | E coli growth-1 | Tat transport | AddAB inh | phage Ecoli inh | E coli growth-2 | PfHsp90 yeast 2 | AddAB confirm | RecBCD counter | bact viab count
Cn1c(-c2ccccc2)cc(=O)cc1-c1ccccc1 | . | . | . | - | . | . | . | . | .
Cc1ccc(S(=O)(=O)CCC(=O)Nc2ccc(S(=O)(=O)N(C)C)cc2)cc1 | - | . | 96.7 | . | 95.6 | . | - | - | -
Oc1cc(-c2ccc(N3CCCCC3)nc2)cc2cccnc12 | . | - | 15.9 | . | 14.5 | 110.6 | - | 14.7 | -
CN1C(=CC(=O)c2cccnc2)Sc2ccccc21 | - | . | . | . | . | . | . | . | .
Cc1cc(Cl)ccc1NC(=S)NCc1ccccc1Cl | - | - | 15.7 | - | - | - | 15.0 | 14.8 | -
O=S(=O)(c1ccccc1)[C@@]1(c2ccccc2)CC2ON=C(c3cccc(-c4ccccc4)c3)C2C1 (some centres not stated) | - | . | . | . | . | . | . | . | .
CCOc1ccc2[nH]c3c(NCCO)ncnc3c2c1 | - | - | . | - | . | - | . | . | .
COc1ccc(N2CCN(C(=O)c3ccc(C)cc3)CC2)c([N+](=O)[O-])c1 | - | - | - | - | - | - | . | . | .
CCc1ccc(C(C(=O)NCc2ccccc2)N(C(=O)c2csnn2)C2CC2)cc1 (configuration not stated) | - | - | 98.6 | - | 45.9 | - | - | - | -
Fc1cccc(NC(=S)NCc2ccccc2Cl)c1 | - | - | 19.0 | - | 10.7 | - | 32.6 | 25.8 | 33.5
Cc1ccc(Cn2c(C)c3cnn(CC(=O)NC4CCCC4)c(=O)c3c2C)cc1 | - | - | 98.9 | - | 86.5 | - | - | - | -
CC(=O)n1cc(Nc2ccc([N+](=O)[O-])cc2)c2ccccc21 | . | - | - | - | - | - | . | . | .
O=C(NN=Cc1ccc([N+](=O)[O-])o1)C1COc2ccccc2O1 (configuration not stated) | - | . | . | . | . | . | . | . | .
Cc1ccc(-c2cc(C(=O)NN=Cc3ccccc3)n[nH]2)o1 | - | . | . | . | . | . | . | . | .
CSc1nnc2n(-c3ccc(C)cc3)c(=O)c3c4c(sc3n12)COC(C(C)C)C4 (configuration not stated) | - | - | 14.9 | - | - | - | - | - | -
Oc1cccc(/C=C/c2ccc3cccc(O)c3n2)c1 | - | - | - | - | - | - | . | . | .
CCC(=O)NC(c1ccc(C)cc1)c1cc([N+](=O)[O-])c2cccnc2c1O (configuration not stated) | - | - | - | - | - | - | . | . | .
Nc1nonc1C(=O)NCCN=Cc1cc(Cc2ccccc2)cc(Br)c1O | - | ? | 18.5 | . | - | 123.0 | 19.5 | 8.8 | -
COc1ccc(OC)c(C2CC(=O)C(C)C(c3cc(OC)ccc3OC)N2)c1 (configuration not stated) | - | - | 13.1 | - | 11.3 | - | - | - | -
CCOC(=O)c1[nH]c2ccccc2c1NC(=O)C(CC)CC | - | - | 63.1 | - | 11.0 | - | - | - | -
Cc1onc(-c2ccccc2)c1C(=O)O/N=C(\N)c1ccc([N+](=O)[O-])o1 | . | - | 15.9 | - | - | - | 32.7 | - | -
CCCC(c1nnnn1CS(=O)(=O)c1ccc(C)cc1)N1CCN(c2ccccc2)CC1 (configuration not stated) | - | - | - | - | - | - | . | . | .
O=C(COC(=O)C1CCN(S(=O)(=O)c2ccc3c(c2)OCCO3)CC1)NC1CCS(=O)(=O)C1 (configuration not stated) | - | - | 26.0 | - | 9.8 | . | - | - | -
CCn1cc(C(=O)O)c(=O)c2cnc(N3CCN(C(=S)Nc4ccccc4Cl)CC3)nc21 | - | - | 97.1 | - | 83.7 | - | 97.5 | - | 32.5
CCOC(=O)C1=C(C)N=c2sc(=Cc3cccc([N+](=O)[O-])c3O)c(=O)n2C1c1ccccc1 (configuration not stated) | - | . | . | . | . | . | . | . | .
SMILES | E coli growth-1 | Tat transport | AddAB inh | phage Ecoli inh | E coli growth-2 | PfHsp90 yeast 2 | AddAB confirm | RecBCD counter | bact viab count
Cc1c(C=NO)c2ccccn2c1C(=O)c1ccc(F)cc1 | - | . | . | . | . | . | . | . | .
Cc1ccc(S(=O)(=O)Nc2ccc(S(=O)(=O)Nc3nccs3)cc2)c([N+](=O)[O-])c1 | - | - | 16.3 | - | - | - | - | 4.1 | -
O=C(Nc1ccc(C2=NCCN2)cc1)c1ccc(C(=O)Nc2ccc(C3=NCCN3)cc2)c([N+](=O)[O-])c1 | . | 63.5 | 27.2 | - | 24.6 | - | 86.1 | 28.9 | 28.4
CC(C)NC(=O)N(C)CC1Oc2c(NC(=O)C3CCCCC3)cccc2C(=O)N(C(C)CO)CC1C (configuration not stated) | - | . | . | . | . | . | . | . | .
CCOC(=O)c1ccc(NC(=O)c2ccccc2[N+](=O)[O-])cc1 | - | - | - | - | - | - | . | . | .
Cc1cc(Cl)ccc1OCCCC(=O)NNC(=O)c1ccccc1O | - | - | 16.8 | - | - | . | - | 8.7 | -
CC(=O)NN1C(=O)c2ccccc2NC1c1ccc([N+](=O)[O-])o1 (configuration not stated) | - | - | 17.8 | - | 14.8 | - | 79.2 | 5.9 | 30.0
CCCCC(=O)O[C@H]1CC[C@H]2[C@@H]3CCc4cc(O)ccc4[C@H]3CC[C@]12C | . | - | 97.0 | - | - | - | - | - | -
COc1cc(NS(=O)(=O)c2ccc(NC(=O)c3ccco3)cc2)nc(OC)n1 | - | - | 62.5 | - | - | . | - | - | -
N#Cc1c(N=Cc2ccc(Br)s2)sc2c1CCC2 | - | . | . | . | . | . | . | . | .
CCC(c1nnnn1CS(=O)(=O)c1ccc(C)cc1)N1CCN(c2nc3ccccc3s2)CC1 (configuration not stated) | - | - | 44.2 | - | 31.8 | - | - | - | -
CC1=C(C(=O)OCC2CCCO2)C(c2coc3ccc(C)cc3c2=O)C2=C(CCCC2=O)N1 (configuration not stated) | - | - | 99.3 | - | 91.3 | - | - | - | -
O=C(N/N=C/C(Br)=C/c1ccccc1)c1ccncc1 | . | - | - | - | - | - | . | . | .
Cc1cc(C)cc(C(=O)C=C2NC(=O)CS2)c1 | - | . | . | . | . | . | . | . | .
Cn1c(OCc2cccnc2)nc2c1c(=O)n(Cc1ccc(Br)cc1)c(=O)n2C | - | - | 22.9 | - | 84.3 | . | - | - | -
CCCC(=O)NC(c1ccccc1Cl)c1ccc2cccnc2c1O (configuration not stated) | . | - | 33.9 | 25.9 | 34.7 | 113.3 | 29.4 | 27.0 | 25.7
COc1ccc(NC(=O)Cn2cc(C(C)=O)c3ccccc32)cc1 | - | - | 15.5 | - | 14.3 | - | - | 11.9 | -
Cc1ccc(NC(=O)C(c2ccccc2)c2ccccc2)nc1 | - | - | - | - | - | - | . | . | .
O=C(NN=Cc1cc(Br)ccc1O)C(=O)Nc1ccccc1OC(F)(F)C(F)F | - | . | . | . | . | . | . | . | .

Screening data: PubChem BioAssay, several laboratories
